From PubChem BioAssay (NCATS) come the findings set out here.

Records with an inconclusive call do not appear. Entries that show only a call come without a potency. Calls of active or inactive are those of the source. The call rests on the fitted dose curve; in most records, active means well fitted inhibition curve with a large enough effect; inconclusive means small, poorly fitted or top-dose-only effect; inactive means flat fitted curve, though single readings scatter.
Potency means the concentration at half of the fitted maximal effect.

The subject of one assay is ECU. As to the kind of experiment: qHTS profiling for inhibitors of Plasmodium falciparum proliferation (AID 504749). Further: nearly all actives have a fitted effect of over 60% in size. Particulars: P. falciparum in erythrocytes, SYBR Green DNA, 72 h; series mostly up to 28.7 µM. The gist of the method: (§1)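 Three-day growth assay of blood-stage parasites in erythrocytes (0.3% parasitemia, 2.5% hematocrit) at 37 C, 5% CO2, quantified by SYBR Green DNA staining after overnight detergent lysis.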
Background: In qHTS, concentration-response curves come from the screen itself.
Consider `S=C=Nc1ccc(N=C=S)cc1`, for which the Potency entry is “inactive”.
In the case of `N=C(N)n1cccn1`, the Potency entry was “inactive”.
Still for that read-out and setting: with `Cc1cccc(C)c1NC(=O)NC1=CCCN1C` the entry was “inactive”.
Consider `Cc1cc(-c2ccc(N=Nc3ccc4c(S(=O)(=O)O)cc(S(=O)(=O)O)c(N)c4c3O)c(C)c2)ccc1N=Nc1ccc2c(S(=O)(=O)O)cc(S(=O)(=O)O)c(N)c2c1O`, for which the Potency result is “inactive”.
On the same count and under the same terms, with `O=P(O)(O)O` the entry was “inactive”.
The same measure, in the same setting: with `CN(CCO)CC(O)Cn1cnc2c1c(=O)n(C)c(=O)n2C` (stereo not drawn) (tested in a mixture with another compound) the entry was “inactive”; with `O=C(O)Cc1cc(I)c(Oc2ccc(O)c(I)c2)c(I)c1`, “inactive”; with `COC1=C(OC)C(=O)C(C/C=C(\C)CC/C=C(\C)CC/C=C(\C)CC/C=C(\C)CC/C=C(\C)CC/C=C(\C)CC/C=C(\C)CC/C=C(\C)CC/C=C(\C)CCC=C(C)C)=C(C)C1=O`, “inactive”.
Same read-out and setting: for `CN=C1C=CC(=C(c2ccc(N(C)C)cc2)c2ccc(N(C)C)cc2)C=C1` the value was 891 nM (active); for `CCOc1ccc(S(=O)(=O)O)c2cccnc12`, “inactive”.
Consider `FC(F)(F)COCC(F)(F)F`, for which the Potency result is “inactive”.
In the case of `O=C(O)[C@H]1C(=CCO)O[C@H]2CC(=O)N12`, the Potency entry was “inactive”.
The same measure, in the same setting: with `CC1CC(O)CC(C)(C)C1` (stereo not drawn) the entry was “inactive”; with `Cc1ncc(C[n+]2csc(CCOP(=O)(O)O)c2C)c(N)n1`, “inactive”; with `CCCCO`, “inactive”.
Still for that read-out and setting: for `CCOC(=S)SSC(=S)OCC` the value was “inactive”; for `N[C@H](CC(=O)O)C(=O)O`, “inactive”.
Still for that read-out and setting: with `CCC(C(=O)NC(N)=O)c1ccccc1` (stereo not drawn) the entry was “inactive”.
Regarding `CCN(CC)CCOC(=O)c1cccnc1`, the Potency result was “inactive”.
On the same count and under the same terms, with `NC(=S)NS(=O)(=O)c1ccc(N)cc1` the entry was “inactive”; with `COc1cc2c(cc1OC)[C@@H](Cc1cc(OC)c(OC)c(OC)c1)[N+](C)(CCCOC(=O)CC/C=C/CCC(=O)OCCC[N+]1(C)CCc3cc(OC)c(OC)cc3[C@H]1Cc1cc(OC)c(OC)c(OC)c1)CC2` (stereo partly drawn), “inactive”; with `Cc1ncc(COP(=O)(O)O)c(CN)c1O`, “inactive”.
On the same count and under the same terms, for `C[C@H](N)C(=O)N[C@@H](C)P(=O)(O)O` the value was “inactive”; for `CO[C@H]1C[C@@H]2CC[C@@H](C)[C@@](O)(O2)C(=O)C(=O)N2CCCC[C@H]2C(=O)O[C@H]([C@H](C)C[C@@H]2CC[C@@H](OC(=O)C(C)(CO)CO)[C@H](OC)C2)CC(=O)[C@H](C)/C=C(\C)[C@@H](O)[C@@H](OC)C(=O)[C@H](C)C[C@H](C)/C=C/C=C/C=C/1C`, “inactive”.
The same measure, in the same setting: for `CC1=C(/C=C/C(C)=C/C=C/C(C)=C/C(=O)Oc2c(C)c(C)c3c(c2C)CC[C@@](C)(CCC[C@H](C)CCC[C@H](C)CCCC(C)C)O3)C(C)(C)CCC1` the value was “inactive”; for `CCCCCCCCCCCCCC(=O)OCC(COP(=O)([O-])OCC[N+](C)(C)C)OC(=O)CCCCCCCCCCCCC` (stereo not drawn), “inactive”; for `CC(C)c1ncc([N+](=O)[O-])n1C`, “inactive”.
On to `NC(=O)[C@@H]1CCCN1C(=O)[C@H](Cc1cnc[nH]1)NC(=O)[C@@H]1CCC(=O)N1`, for which the Potency entry was “inactive”.
The same measure, in the same setting: with `Cc1ccccn1` the entry was “inactive”.
Still for that read-out and setting: with `Nc1nccs1` the entry was “inactive”; with `O=C(NCCNCC(O)COc1ccc(O)cc1)N1CCOCC1` (stereo not drawn), “inactive”; with `CC(C)CCC[C@@H](C)[C@H]1CC[C@H]2[C@@H]3CC=C4C[C@@H](O)CC[C@]4(C)[C@H]3CC[C@]12C`, “inactive”.
Still for that read-out and setting: for `CS(=O)(=O)OCC(O)C(O)COS(C)(=O)=O` (stereo not drawn) the value was “inactive”.
As to `NCC[C@H](O)C(=O)N[C@@H]1C[C@H](N)[C@@H](O[C@H]2O[C@H](CN)CC[C@H]2N)[C@H](O)[C@H]1O[C@H]1O[C@H](CO)[C@@H](O)[C@H](N)[C@H]1O`, the Potency entry was “inactive”.
Still for that read-out and setting: for `OCC(O)CO` the value was “inactive”; for `CCOc1ccc(NC(=S)Nc2ccc(OCC)cc2)cc1`, “inactive”.
As to `CCOC(=O)c1cc(-c2ccccc2)nc2ccc(C)cc12`, the Potency entry is “inactive”.
As to `OCl`, the Potency entry is “inactive”.
For the compound `CCc1ncnc2cc(OC)c(OC)cc12`, the Potency entry is “inactive”.

Another assay concerns FAB9. Described as above. Particulars: P. falciparum in erythrocytes, SYBR Green DNA, 72 h; series mostly up to 28.7 µM. The gist of the method:
as §1
`S=C=Nc1ccc(N=C=S)cc1`: the Potency entry was “inactive”.
As for `N=C(N)n1cccn1`, the Potency result was “inactive”.
Still for that read-out and setting: for `Cc1cccc(C)c1NC(=O)NC1=CCCN1C` the value was “inactive”.
On the same count and under the same terms, with `Cc1cc(-c2ccc(N=Nc3ccc4c(S(=O)(=O)O)cc(S(=O)(=O)O)c(N)c4c3O)c(C)c2)ccc1N=Nc1ccc2c(S(=O)(=O)O)cc(S(=O)(=O)O)c(N)c2c1O` the entry was “inactive”; with `O=P(O)(O)O`, “inactive”.
Same read-out and setting: with `CN(CCO)CC(O)Cn1cnc2c1c(=O)n(C)c(=O)n2C` (stereo not drawn) (tested in a mixture with another compound) the entry was “inactive”; with `O=C(O)Cc1cc(I)c(Oc2ccc(O)c(I)c2)c(I)c1`, “inactive”; with `COC1=C(OC)C(=O)C(C/C=C(\C)CC/C=C(\C)CC/C=C(\C)CC/C=C(\C)CC/C=C(\C)CC/C=C(\C)CC/C=C(\C)CC/C=C(\C)CC/C=C(\C)CCC=C(C)C)=C(C)C1=O`, “inactive”.
In the case of `CN=C1C=CC(=C(c2ccc(N(C)C)cc2)c2ccc(N(C)C)cc2)C=C1`, the Potency was 1120 nM (active).
Same read-out and setting: for `CCOc1ccc(S(=O)(=O)O)c2cccnc12` the value was “inactive”; for `FC(F)(F)COCC(F)(F)F`, “inactive”.
Same read-out and setting: with `O=C(O)[C@H]1C(=CCO)O[C@H]2CC(=O)N12` the entry was “inactive”; with `CC1CC(O)CC(C)(C)C1` (stereo not drawn), “inactive”.
Same read-out and setting: for `Cc1ncc(C[n+]2csc(CCOP(=O)(O)O)c2C)c(N)n1` the value was “inactive”; for `CCCCO`, “inactive”; for `CCOC(=S)SSC(=S)OCC`, “inactive”.
`N[C@H](CC(=O)O)C(=O)O`: the Potency result is “inactive”.
Consider `CCC(C(=O)NC(N)=O)c1ccccc1` (stereo not drawn), for which the Potency entry is “inactive”.
Same read-out and setting: with `CCN(CC)CCOC(=O)c1cccnc1` the entry was “inactive”; with `NC(=S)NS(=O)(=O)c1ccc(N)cc1`, “inactive”; with `COc1cc2c(cc1OC)[C@@H](Cc1cc(OC)c(OC)c(OC)c1)[N+](C)(CCCOC(=O)CC/C=C/CCC(=O)OCCC[N+]1(C)CCc3cc(OC)c(OC)cc3[C@H]1Cc1cc(OC)c(OC)c(OC)c1)CC2` (stereo partly drawn), “inactive”.
The same measure, in the same setting: for `Cc1ncc(COP(=O)(O)O)c(CN)c1O` the value was “inactive”.
For `C[C@H](N)C(=O)N[C@@H](C)P(=O)(O)O`, the Potency entry was “inactive”.
The same measure, in the same setting: with `CO[C@H]1C[C@@H]2CC[C@@H](C)[C@@](O)(O2)C(=O)C(=O)N2CCCC[C@H]2C(=O)O[C@H]([C@H](C)C[C@@H]2CC[C@@H](OC(=O)C(C)(CO)CO)[C@H](OC)C2)CC(=O)[C@H](C)/C=C(\C)[C@@H](O)[C@@H](OC)C(=O)[C@H](C)C[C@H](C)/C=C/C=C/C=C/1C` the entry was “inactive”; with `CC1=C(/C=C/C(C)=C/C=C/C(C)=C/C(=O)Oc2c(C)c(C)c3c(c2C)CC[C@@](C)(CCC[C@H](C)CCC[C@H](C)CCCC(C)C)O3)C(C)(C)CCC1`, “inactive”; with `CCCCCCCCCCCCCC(=O)OCC(COP(=O)([O-])OCC[N+](C)(C)C)OC(=O)CCCCCCCCCCCCC` (stereo not drawn), “inactive”.
The same measure, in the same setting: for `CC(C)c1ncc([N+](=O)[O-])n1C` the value was “inactive”; for `NC(=O)[C@@H]1CCCN1C(=O)[C@H](Cc1cnc[nH]1)NC(=O)[C@@H]1CCC(=O)N1`, “inactive”.
Take `Cc1ccccn1`: the Potency result is “inactive”.
On the same count and under the same terms, with `Nc1nccs1` the entry was “inactive”; with `O=C(NCCNCC(O)COc1ccc(O)cc1)N1CCOCC1` (stereo not drawn), “inactive”.
On the same count and under the same terms, with `CC(C)CCC[C@@H](C)[C@H]1CC[C@H]2[C@@H]3CC=C4C[C@@H](O)CC[C@]4(C)[C@H]3CC[C@]12C` the entry was “inactive”; with `CS(=O)(=O)OCC(O)C(O)COS(C)(=O)=O` (stereo not drawn), “inactive”; with `NCC[C@H](O)C(=O)N[C@@H]1C[C@H](N)[C@@H](O[C@H]2O[C@H](CN)CC[C@H]2N)[C@H](O)[C@H]1O[C@H]1O[C@H](CO)[C@@H](O)[C@H](N)[C@H]1O`, “inactive”.
The same measure, in the same setting: for `OCC(O)CO` the value was “inactive”.
For `CCOc1ccc(NC(=S)Nc2ccc(OCC)cc2)cc1`, the Potency entry was “inactive”.
Same read-out and setting: for `CCOC(=O)c1cc(-c2ccccc2)nc2ccc(C)cc12` the value was “inactive”; for `OCl`, “inactive”.
Regarding `CCc1ncnc2cc(OC)c(OC)cc12`, the Potency result was “inactive”.
